# Tg IFNy HTS – T. gondii growth inhibition with IFN-gamma, primary screen, cell-based | activity change, negative = inhibition, % (test concentration not listed) | 69,000 compounds, 3.8% hits | Toxoplasma gondii growth in IFN-gamma-treated host cells; hits give low values; in the data active = activity change below about -70%, passing the limit was not always enough;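 note: host cells are HeLa cells infected with Toxoplasma gondii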
# The depositor's hits bear a star; i = inactive; ! = a repeat was not active. The sample as a whole holds a higher share of hits than the screen did.
SMILES,Tg IFNy HTS
Cc1ccc2c(CN3CCN(CC(=O)Nn4c(C)nc5sc(C)cc5c4=O)CC3)cc(=O)oc2c1,0
CC(=O)N1N=C(c2c(-c3ccccc3)c3cc(Cl)ccc3[nH]c2=O)CC1c1ccccc1Cl (stereo not drawn),-65
O=C(CCN1CCN2CCCCC2C1)N1c2ccccc2Sc2ccc(Cl)cc21 (stereo not drawn),-12
COc1ccc(-c2nc(C)c(CCNS(=O)(=O)c3ccc(C)cc3)s2)cc1OC,i
COc1cccc(CNC(=O)CCC2CCCN(C3C4CC5CC(C4)CC3C5)C2)c1 (stereo not drawn),-2
COCC(=O)N1CCO[C@@H]2[C@H]1CC[C@H]2OC,34
Cc1nc2ccccc2n1Cc1ccccc1,-58
COc1ccc(C2NCCc3c2[nH]c2ccccc32)cc1CN1CCN(c2ccc([N+](=O)[O-])cc2)CC1 (stereo not drawn),-117*
Cc1[nH][nH]c(=O)c1CC(=O)N1CCCC2(CCNC2)C1 (stereo not drawn),-2
COc1ccc(C(=O)c2sc(=S)n(-c3ccccc3)c2N)cc1,325
CCOc1ccc(-c2nc(CN(c3ccc(OC)cc3)S(=O)(=O)c3ccccc3)c(C)o2)cc1,-34
Clc1ccc(CSc2cccs2)cc1,11
Cc1ccc(S(=O)(=O)Nc2ccc3c(c2)CCC(=O)N3)cc1Cl,69
C[C@]12CC[C@@H]3c4ccc(O)cc4CC[C@H]3[C@@H]1CCC2=O,-77*!
COc1ccc(S(=O)(=O)N(C)C[C@H]2OCCCC[C@H](C)Oc3ccc(NC(=O)Cc4ccccc4)cc3C(=O)N([C@H](C)CO)C[C@H]2C)cc1,-48
Cc1ccccc1-n1nc(C)c(CN(C)Cc2n[nH]c3c2CCCC3)c1C,-78*
OC1(C(F)(F)F)CC(c2ccc3c(c2)Nc2ccccc2S3)=NN1 (stereo not drawn),-49
CCNC(=O)c1nc(Nc2ccc(CC)cc2)c2ccccc2n1,-49
Cn1cncc1CN1CCOC2(COCCN(S(C)(=O)=O)C2)C1 (stereo not drawn),27
Cc1nnc(-c2ccccc2-c2ccc(-c3ccn[nH]3)cc2)o1,5
O=C1OCCN1C1CCN(Cc2cc3n(n2)CCNC3)CC1,2
CC(C)CN1CC(C(=O)NCc2cc(C(C)C)no2)CC1=O (stereo not drawn),6
CC(=O)Nc1cccc(C(=O)N(Cc2ccsc2)CC(C)C)c1,-79*
CCn1c(=O)/c(=C2/Sc3ccc(OC)cc3N2C)s/c1=C1/C(=O)N(C)C(=S)N1C,-78*
COCCN1C(=O)CCC2C1CCN2C(=O)c1ccc2[nH]ccc2c1 (stereo not drawn),0
SMILES,Tg IFNy HTS
COc1cccc(CNc2ncc(-c3ccncc3)c(-c3cccs3)n2)c1,-52
CCOC(=O)c1sc(NC(=O)CSc2n[nH]c(-c3ccccn3)n2)c(C#N)c1C,-108*
CCOc1ccccc1-c1nc(Cn2nnc(C(=O)Nc3ccc(F)cc3F)c2C)c(C)o1,68
COc1ccc(NC(=O)c2ccc(-c3ccc(-c4noc(C)n4)cc3C)cc2)cc1OCCN(C)C,-77*!
CN(C)CCN1C(=O)c2cccc3cc(N)cc(c23)C1=O,-77*
Cc1nn(C)cc1C(C)n1ccnc1-c1ccccc1Cn1cccn1 (stereo not drawn),5
O=C(O)C1CC(N2CCCC2)CCN1C(=O)c1cccs1 (stereo not drawn),-2
CN1CC2(CCN(C(=O)CN3CCc4ccccc4C3)C2)OC1=O (stereo not drawn),-5
CC(C)(C1NCCc2[nH]cnc21)N1CCCCC1 (stereo not drawn),2
CC(=O)N1CCC2(CC1)OC(=O)C(C)=C2C(=O)NCCc1ccccc1,2
O=C(Nc1cccc(C(F)(F)F)c1)N1CCC2(CC1)Nc1ccccc1-n1cccc12,474
O=C(O)COCC(=O)Nc1cc(Cl)cc(Cl)c1,27
CC(NC(=O)CCCN1C(=O)CCC1=O)c1cc2cc(Cl)ccc2o1 (stereo not drawn),5
CSc1sc(NC(=O)Nc2ccc(Cl)cc2)cc1S(=O)(=O)C(C)C,-84*
C/C=C/c1ccc(C2[C@H]3CNC[C@@H]2N3C(=O)Nc2ccccc2Cl)cc1 (stereo partly drawn),44
O=C1Nc2ccccc2NC12CCN(Cc1cc3n(n1)CCCNC3)CC2,1
Cn1nc(C2CCN(C(=O)c3cccnn3)CC2)n(Cc2ccccc2)c1=O,6
CCOC(=O)c1c(NC(=O)CSc2nc(C)cc(C)n2)sc(C(C)=O)c1C,-24
COc1cc(N2CCC(O)(c3ccccc3C)C2)ncn1 (stereo not drawn),-26
C[C@@H]1CN([C@@H](C)CO)C(=O)c2ccccc2-c2ccccc2CO[C@@H]1CN(C)C(=O)Nc1ccc(-c2ccccc2)cc1,-60
Cc1scc(C(=O)NCC2CCC(c3ncc(Cl)cc3-c3ccncc3)CC2)c1C (stereo not drawn),-88*
CCCC(=O)N1CCc2c([nH]c3ccccc23)C12C(=O)Nc1ccc(Br)cc12 (stereo not drawn),-82*
O=C(c1nc(-c2ccc(Cl)cc2)n2c1CCCCC2)N1CCC2(CC1)OCCO2,118
Cc1nc(N)ncc1C(=O)N1CCCC1c1ccc2c(c1)OCCCO2 (stereo not drawn),-4
Cc1cc(-n2c(SCC(=O)O)nnc2C2CC2)n(C)n1,9
SMILES,Tg IFNy HTS
FC(F)(F)COc1nc(NCc2ccccc2)nc(OCC(F)(F)F)n1,-70
Cc1ccc(C)c(C(=O)Nc2ccc(-c3nc(Cn4cccn4)c(C)o3)cc2)c1,127
CC(NC(=O)c1c(O)c2cccnc2n(-c2cccc(F)c2)c1=O)c1ccc(F)cc1 (stereo not drawn),50
CN1CCN(S(=O)(=O)c2ccc(-c3cnc(N)c(C(=O)Nc4cccnc4)n3)cc2)CC1,-71*
O=C(NCc1ccc(F)cc1)Nc1ccc(-c2nc(-c3ccccc3)co2)cc1,58
Cc1cn(CCNC(=O)CC2COc3ccc(C(=O)N(C)C)cc3N2C)nn1 (stereo not drawn),-7
CN1Cc2ccccc2CC2(CCN(c3ccc(C#N)cn3)CC2)C1=O,-1
Cc1oc(C2CCN(C(=O)Nc3cccc(F)c3C)CC2)nc1C(=O)N1CCCC1,-81*
COc1cccc(CN2CCN(c3cccc(C(C)C)n3)CC2)c1F,-14
Cc1ccccc1CN1CC2CC(C(=O)N3CCOCC3)C(C1)O2 (stereo not drawn),-33
CCCc1ncc(-c2ccc(OCC)c(OCC)c2)[nH]1,-4
CCn1c(-c2cc(C3CC3)[nH]n2)n[nH]c1=O,1
COc1cc(NC(=O)N2CCC(c3nc(C(=O)N(C)C)c(C)o3)CC2)cc(OC)c1,110
COC[C@@H]1CCC2C(CCN2C(=O)c2ccc3[nH]ccc3c2)O1 (stereo partly drawn),-12
COc1ccc(Cl)cc1NC(=O)c1c(O)c2cccnc2n(-c2ccc(F)cc2)c1=O,18
O=C1NCCN(CCc2ccccc2)C1CC(=O)N1CCCCCCCC1 (stereo not drawn),8
CN1C(=O)CCC2C1CCN2C(=O)c1ccc2[nH]ccc2c1 (stereo not drawn),-97*
COc1cccc2cc(-c3cncn3CCCC(C)(C)CO)oc12,11
O=C(c1cccs1)N1CC[C@@]2(C1)C(=O)NC[C@H]2COc1cccnc1,-6

# Bioassay records: PubChem, Broad Institute
